The source of these data is PubChem BioAssay (NCI).

The panel holds about 83,000 compounds, 20% with a hit somewhere; the sample as a whole holds those more often.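 Plates (96-well) were seeded with cells, treated with compound at one concentration, and incubated for 48 hours before percent growth was determined.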 Active and inactive are the calls of the source. Rule for the calls: active = growth percent below 10; inactive = the rest.

The experiment has as its system HL-60(TB) leukemia. Kind of experiment: NCI-60 one-dose screen, 48 h (100 = growth as untreated, 0 = no growth, -100 = all killed). The note with it: 10 µM unless noted.
Consider `COc1ccc(OC)c2c1[nH]c(=O)c1c3ccccc3cn21`, for which the growth is -49.3% (active).
The same measure for `Cn1cc(-c2csc(-c3cn(CCN)c4ccc(Br)cc34)n2)c2cccnc21`: 41% (inactive).
The same measure for `CCNCCCn1c2c(c3ccc(Cl)cc3c1=O)C(=O)c1cc(OC)cnc1-2`: -42.9% (active).
The same measure for `CC(=O)c1c(C)[nH]c(-c2nc3ccc(N4CCN(C)CC4)cc3[nH]2)c1-c1ccc(N(C)C)cc1`: -17.3% (active).
For the compound `COc1ccc(C(=S)N2CCN(c3cccc(C)c3)CC2)cc1OC`, the growth is 57.3% (inactive).
Under `O=C1/C(=C/c2ccccc2)COc2ccc(O)cc21` stands 33.9% (inactive); under `Cc1cc2cc3cc(C)c(N(C)C)cc3nc2cc1N(C)C`, 47.5% (inactive).
The same measure for `O=C(/C=C/c1ccccc1)c1ccc2ccccc2c1`: 56.1% (inactive); for `COC(=O)C1=C(C(=O)OC)C23C=C(C)C1C2=C(C)C1(CC1)[C@@](C)(O)C3=O` (stereo not given in full): 25.6% (inactive); for `COc1c2c(cc3c1C(=O)N[C@@H]1[C@@H](O)[C@@H](O)[C@H](O)C[C@@H]31)OCCO2`: 95.4% (inactive).
The same measure for `CC(C)N1CCN(c2ccncc2S(=O)(=O)N2CCN(C)CC2)CC1`: 95.7% (inactive); for `COc1cc(/C=C\c2cc(OC)c(OC)c(OC)c2)cc(N)c1OC`: 48.8% (inactive).
For `Cn1ccnc1C(=O)/C=C/c1ccc(CC(=O)NC2CCCCC2)cc1`, the growth was 68.1% (inactive).
The same measure for `Cc1nc(NC(=O)COc2cccc(/C=C3\COc4ccccc4C3=O)c2)sc1C`: -61.4% (active); for `c1ccc(-c2nn(-c3ccccc3)[n+](-c3ccccc3-c3ccccc3)n2)cc1`: -31.4% (active).
